# In PubChem BioAssay:
# A number with no mark means an inactive call. How the calls were made is not given here.
# Molecular target: Pantothenate synthetase (Mycobacterium tuberculosis (strain ATCC 25618 / H37Rv)) (UniProt P9WIL5)
# Experiment: Coupled enzyme confirmation of inhibitors against recombinant Mtb PanC (AID 375);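 further: 0% = full reaction with vehicle and 100% = no enzyme background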
# Conditions: coupled enzyme assay; at 10 µM, active compounds read high
# Sequence of Pantothenate synthetase (Mycobacterium tuberculosis (strain ATCC 25618 / H37Rv)) (P9WIL5 whole entry, looked up): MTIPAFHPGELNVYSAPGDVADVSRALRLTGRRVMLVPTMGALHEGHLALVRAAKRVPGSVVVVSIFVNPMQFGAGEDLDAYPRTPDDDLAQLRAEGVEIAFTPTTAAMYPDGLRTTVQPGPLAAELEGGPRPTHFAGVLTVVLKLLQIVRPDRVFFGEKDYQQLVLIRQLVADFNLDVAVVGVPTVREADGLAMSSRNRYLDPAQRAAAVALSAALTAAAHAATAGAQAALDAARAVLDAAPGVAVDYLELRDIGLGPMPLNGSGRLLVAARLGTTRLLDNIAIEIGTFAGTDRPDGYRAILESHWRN
row,SMILES,inhibition
1,COc1cccc(CC(NC(C)=O)C(=O)NC2CCN(c3c4c(nc5ncnn35)CCC4)CC2)c1 (stereo not drawn),5%
2,CCOc1ccccc1N1CCN(c2nc3ccccc3nc2C(C#N)C(=O)OC)CC1 (stereo not drawn),5%
3,COCCn1nnnc1CN1CCC(Cc2ccccc2)CC1,0%
4,CCCC(=O)N1CCN(c2ccc(NC(=O)c3ccc(Br)o3)cc2)CC1,3%
5,O=C1N(CCCCN2C(=O)C3(OCCO3)c3ccccc32)c2ccccc2C12OCCO2,0%
6,Cc1nnc(NC2CCCCC2)[nH]c1=O,3%
7,Cc1ccc(S(=O)(=O)NCC(=O)OCC(=O)Nc2ncc(Cl)cc2Cl)cc1,0%
8,Cc1ccc(Nc2nc(N)nc(CN3CCCCCC3)n2)cc1,2%
9,CCOC(=O)CC12CN3CN(C1)CC(CC(=O)OCC)(C3)C2=O,1%
10,O=C(O)CCc1ccc(-c2ccc(Br)cc2)n1CC(=O)O,0%
11,CC(C)(C)Cc1nc(-c2ccccn2)no1,0%
12,O=C(CSc1nc2c(sc3ccccc32)c(=O)n1Cc1ccco1)NCC1CCCO1 (stereo not drawn),2%
13,COc1cc(NC(=O)C2CC(c3cccc(OC)c3OC)=NO2)cc(OC)c1OC (stereo not drawn),0%
14,Cc1cccc(N2C(=O)CC(N3CCN(c4cccc(C(F)(F)F)c4)CC3)C2=O)c1 (stereo not drawn),1%
15,Cc1ccc(C)c(C(=O)CC2(O)C(=O)Nc3ccccc32)c1 (stereo not drawn),5%
16,Cc1nc2c(-c3ccc(F)cc3)c(C)nn2c(C)c1CCC(=O)NC(C)CCc1ccco1 (stereo not drawn),0%
17,O=C(O)CCNC(=O)c1ccccc1,3%
18,CCOCCCNC(=O)CS(=O)(=O)Cc1nc(-c2cccc(OC)c2)oc1C,0%
19,Cc1oc2cc(O)ccc2c(=O)c1-c1cnn(-c2ccccc2)c1,5%
20,O=C(OCC(=O)c1cccs1)C1=COCCO1,0%
21,CCN(CC)S(=O)(=O)c1ccc(NC(=O)c2cccc3c2C(=O)N(CCOC)C3)cc1,4%
22,C[C@]12C=CC(=O)C=C1CC[C@H]1[C@@H]3C[C@@H](O)[C@](O)(C(=O)CO)[C@@]3(C)C[C@H](O)[C@@]12F,0%
23,COC(=O)C1CCN(C(=O)NC(C)(C)C)CC1,6%
24,CCC(C)c1ccc(NC(=O)C2CC2)cc1 (stereo not drawn),0%
25,Cn1c(=O)cc(SCC(=O)N2CCOCC2)c2ccc(Cl)cc21,0%
26,Cc1[nH]nc2c1C(=O)CCC2,0%

row,SMILES,inhibition
1,Cc1cccc(OCC(=O)Nc2ccc(N3CCCC3)cc2)c1C,0%
2,Cc1nnc(SCC(=O)NCc2ccc3c(c2)OCO3)s1,5%
3,COc1cccc(N2CCN(Cc3nc(N)nc(Nc4ccccc4)n3)CC2)c1,0%
4,CC(C)C1C2=C(CC(C)(C)CC2=O)ON1c1ccccc1 (stereo not drawn),1%
5,CCOC(=O)c1ccccc1NC1c2ccccc2C(=O)N1C1CCN(C(=O)OCC)CC1 (stereo not drawn),2%
6,COP(C)(=O)c1c(C)nn(-c2ccccc2)c1C (stereo not drawn),0%
7,O=S(=O)(Cc1ccccc1)N1CCCCCC1,0%
8,Cn1cnnc1SCC(=O)Nc1ccccc1Sc1ccccc1,7%
9,COc1cccc(NC(=O)N(Cc2ccco2)C(C)c2cccs2)c1 (stereo not drawn),2%
10,CCC(=O)Oc1ccc(C/C(=N\O)c2ccc(O)cc2O)o1,0%
11,O=c1sc(Nc2ccccc2)nc2ccsc12,0%
12,Cc1nc(C)c(C(=O)C2=C(O)C(=O)N(CCN3CCOCC3)C2c2ccco2)s1 (stereo not drawn),9%
13,Cn1c(=O)c2c(nc3sccn32)n(C)c1=O,0%
14,COC(=O)c1cc(OC)c(OC)cc1NC(=O)c1ccc(Br)o1,0%
15,Cc1ccc(-c2cn3nc(C)c(C)nc3n2)cc1,1%
16,CC(=O)c1c(C)oc2ccc(NS(=O)(=O)c3ccc(O)c(C(=O)O)c3)cc12,4%
17,O=S1(=O)C=C(Sc2nc3ccccc3s2)c2ccccc21,0%
18,Cc1cc(=O)[nH]c(SCC(=O)NCc2ccco2)n1,0%
19,COC(=O)c1ccc(CSc2nnnn2Cc2ccccc2)cc1,0%
20,CCc1[nH]nc2c1C(c1ccncc1)C(C#N)=C(N)O2 (stereo not drawn),4%
21,COCCOC(=O)c1cc(C(=O)c2cc(F)ccc2O)coc1=N,2%
22,O=c1[nH]c(N2CCCCC2)nc2c1CCCC2,0%
23,C#CCN1C(=O)C(O)(CC(=O)c2cccc(OC)c2)c2ccccc21 (stereo not drawn),0%
24,CCOc1cccc(-c2nnc3sc(COc4ccc(OC)cc4)nn23)c1,4%
25,Nc1nc(SCc2nc3scc(-c4cccs4)c3c(=O)[nH]2)n[nH]1,6%
26,Cc1cc(NS(=O)(=O)c2ccccc2)no1,1%

row,SMILES,inhibition
1,Cc1cc(C)nc(NS(=O)(=O)c2ccc(N)cc2)n1,0%
2,CCOC(=O)C1CCN(C(=O)CSc2cc(=O)n(CC)c3ccccc23)CC1,4%
3,NC(=O)C(Cc1ccccc1)NS(=O)(=O)c1ccc(N2CCCC2=O)cc1 (stereo not drawn),0%
4,CCOc1ccccc1N(CC(=O)N1CCOCC1)S(=O)(=O)c1ccccc1,0%
5,COc1cc(OC)cc(-c2nnc(SCC(=O)Nc3cc(C)on3)o2)c1,2%
6,O=c1c2ccccc2nc(SCc2nnc(-c3ccccc3Br)o2)n1-c1ccccc1,0%
7,CCOC(=O)c1[nH]c2ccc(C)cc2c1NC(=O)CN1CCCCC1,3%
8,O=C(c1ncc[nH]1)c1ccccc1C(=O)N1CCOCC1,1%
9,COCCCN1C(=O)C(O)=C(C(=O)c2ccco2)C1c1ccc(Br)cc1 (stereo not drawn),6%
10,CN1CCN(CC#CCC(O)(c2ccccc2)C2CCCC2)CC1 (stereo not drawn),0%
11,c1ccc(Cn2ncc3c2ncn2c(-c4ccncc4)nnc32)cc1,0%
12,Cc1ccc(N2CCN(c3ccc(C)cc3)C(CC(=O)O)C2=O)cc1 (stereo not drawn),7%
13,c1ccc(CNC2=NCCC2)nc1,0%
14,CC(C)Cn1c(CN2CCCCC2C)nc2c1c(=O)n(C)c(=O)n2C (stereo not drawn),0%
15,Cn1c(=O)c2c(-c3ccccc3)n(CCCN3CCOCC3)cc2n(C)c1=O,0%
16,CN(C)C(=O)N1CCCC(C(=O)NCc2ccccc2)C1 (stereo not drawn),0%
17,CCCC(=O)N1c2ccccc2NC2=C(C(=O)CCC2)C1c1ccc(F)cc1 (stereo not drawn),5%
18,Cc1cccc(OCC(=O)Nc2cc(C)ccc2O)c1,0%
19,Cc1ccc(N(C)C(=O)N2CCN(c3ccccn3)CC2)cc1,0%
20,CS(=O)(=O)N1CCc2cc(S(=O)(=O)Nc3ccc4oc5c(c4c3)CCCC5)ccc21,3%
21,CN(C)c1ccc(CNCCC2(O)CCOC(C)(C)C2)cc1 (stereo not drawn),2%
22,COc1ccc(C)cc1NC(=O)CN(Cc1nnc(-c2ccc(Cl)cc2)o1)C1CCCC1,0%
23,CC(Oc1ccccc1)C(=O)NC1CCN(Cc2ccccc2)CC1 (stereo not drawn),7%
24,O=C(NCc1ccccn1)C(C(=O)c1ccc(F)cc1)n1ccccc1=O (stereo not drawn),5%
25,CCCCOc1ccc(C(=O)Nc2ccc(N3CCN(C(C)=O)CC3)cc2)cc1,0%
26,Cc1ccc2nc(C3CCN(CC(=O)N4CCCCCC4)CC3)[nH]c2c1,0%

row,SMILES,inhibition
1,O=C(CN1C(=O)COc2ccccc21)NCCN1CCc2ccccc2C1,7%
2,O=C(Nc1nccs1)NC(C(F)(F)F)C(F)(F)F,7%
3,COc1ccc(C(=O)COC(=O)CCn2nnc(-c3cccs3)n2)cc1,0%
4,CC1(C)CC(=O)C2=C(C1)Nc1ccccc1N=C2,0%
5,COc1ccc(-c2cc(C(F)(F)F)n3ncc(C(=O)NCC4CCCO4)c3n2)cc1 (stereo not drawn),0%
6,Cc1nnc2c3ccccc3c(-c3ccccc3)nn12,0%
7,CCNC(=O)N1c2ccc(OCC)cc2C(C)=CC1(C)C,0%
8,COC(=O)c1[nH]c2cc(OC)ccc2c1NC(=O)CN1CCOCC1,0%
9,CC(=O)Nc1ccc(OCC(O)CN2CCN(c3cccc(Cl)c3)CC2)cc1 (stereo not drawn),3%
10,Cn1c(CN2CCCCC2)nc2cc(NC(=O)c3ccccc3)ccc21,0%
11,CC(Oc1ccc(Cl)cc1Cl)c1nc(-c2ccc(NC(=O)c3cccnc3)cc2)no1 (stereo not drawn),3%
12,O=C1CCCc2c1cc(C(=O)NCCCN1CCOCC1)c(=O)n2-c1ccc(Cl)cc1,0%
13,COc1ccc(N2CC(C(=O)Nc3ccc(F)cc3F)CC2=O)cc1 (stereo not drawn),1%
14,c1ccc(OCc2nc(-c3ccccc3)no2)cc1,0%
15,COc1ccc(S(=O)(=O)NC(CC(=O)NCc2ccco2)c2ccco2)cc1 (stereo not drawn),3%
16,CCc1cccc2c(=O)c(C(=O)NCCN3CCOCC3)c[nH]c12,10%
17,O=C1CC(Cc2ccccc2)C(=O)N1CCCn1ccnc1 (stereo not drawn),0%
18,O=C(C1CCCO1)N1CCN(Cc2nc3ccccc3c(=O)[nH]2)CC1 (stereo not drawn),0%
19,CN(c1ccccc1)S(=O)(=O)c1ccc(C(=O)OCC(=O)NCc2ccco2)cc1,5%
20,O=C(Nc1nc2ccc(S(=O)(=O)N3CCCC3)cc2s1)C1CCCO1 (stereo not drawn),0%
21,CCn1c(C(=O)N2CCCC(C(=O)O)C2)cc2sccc21 (stereo not drawn),11%
22,OCCN1CCN(CCCN2c3ccccc3Sc3ccc(C(F)(F)F)cc32)CC1,2%
23,O=C(NCc1ccc2c(c1)OCO2)C1CCCN(S(=O)(=O)c2cccnc2)C1 (stereo not drawn),0%
24,Cc1ccc(NC(=O)CCN2CCc3ccccc3C2)cc1,0%
25,CN(C)CCNc1oc(-c2ccccc2F)nc1C#N,1%
